Our source for the Potency values is PubChem BioAssay (NCATS).

Records with an inconclusive call do not appear. Entries that show only a call come without a potency. Activity calls are given as the source filed them. The call rests on the fitted dose curve; in most records, active means well fitted curve in the direction sought with a large enough effect; inconclusive means small, poorly fitted or top-dose-only effect, or another doubt; inactive means no such curve, though single readings can be large; an effect the other way counts as inactive or inconclusive. Residues, ends and D or L forms follow the SMILES beside them. *: point of attachment. Cbz = O=C(OCc1ccccc1)*

Tested on in one experiment: not listed separately
Nature of the experiment: Primary qHTS for inhibitors of La Crosse Virus (LACV) - induced cell death in SH-SY5Y cells (AID 1508616).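 Further: top concentration of the series differs between compounds; higher means more rescue of cells from virus-induced death.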 Conditions: SH-SY5Y LACV cytopathicity rescue, ATP luminescence, 6 d; series mostly up to 9.63 µM. In short, it runs like this: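 Rescue of virus-induced death was read as ATPLite luminescence after 6 days at 37C, scaled between DMSO wells with LACV and without virus. Cells were SH-SY5Y, 6000/well, infected at 0.01 MOI after compound addition.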
Background: Quantitative high-throughput screening tests each substance at several concentrations.
Consider `NC1CONC1=O` (configuration not stated), for which the Potency result is “inactive”.

Take `CC(=O)[C@H]1CCC2C3CC=C4C[C@@H](OS(=O)(=O)O)CC[C@]4(C)C3CC[C@@]21C` (some centres not stated): the Potency result was “inactive”.

With `CC1=C(/C=C/C(C)=C/C=C/C(C)=C\C(=O)O)C(C)(C)CCC1`, the Potency entry was “inactive”.

As for `COC(=O)[C@H](NC(=O)c1cc(-c2ccccc2)nc2ccccc12)c1ccccc1`, the Potency result was “inactive”.

As to `COc1ccc2c(c1)c(CC(=O)O)c(C)n2C(=O)c1ccccc1`, the Potency entry was “inactive”.

Turning to `Cc1nc2c(OCc3ccccc3)cccn2c1CC#N`, the Potency result is “inactive”.

For `O=C(O)CCC(=O)N1CCCC1C(=O)O` (configuration not stated), the Potency result is “inactive”.

For `O=C(O)Cc1ccc(O)c(O)c1`, the Potency entry is “inactive”.

With `CCCCOc1cc(CC2CNC(=O)N2)ccc1OC` (configuration not stated), the Potency entry is “inactive”.

`OCC1NCC(O)C(O)C1O` (configuration not stated): the Potency entry is “inactive”.

In the case of `CC(C)(C)c1ccc(/C=C/C(=O)Nc2ccc3c(c2)OCCO3)cc1`, the Potency entry was “inactive”.

Take `CCCCCC(O)CCCC(=O)O` (configuration not stated): the Potency result is “inactive”.

`Cn1cc(C(=O)OCC2CCN(CCNS(C)(=O)=O)CC2)c2ccccc21`: the Potency result was “inactive”.

As for `CCCCCCC(=O)OC1CC(C)(C)NC(C)(C)C1`, the Potency entry was “inactive”.

On to `COc1ccc(C(=O)NCc2cccnc2)cc1C(=O)NCc1cccnc1`, for which the Potency result was “inactive”.

On to `C=CCN1CCc2c(cc(O)c(O)c2Cl)C(c2ccccc2)C1` (configuration not stated), for which the Potency result was “inactive”.

With `NCC(O)(CS(=O)(=O)O)c1ccc(Cl)cc1` (configuration not stated), the Potency result was “inactive”.

Turning to `NC(N)=NC(N)=Nc1ccccc1`, the Potency result was “inactive”.

Regarding `COc1cc(CC(=O)O)ccc1O`, the Potency entry was “inactive”.

Take `O=C(O)c1ccccc1Nc1ccccc1`: the Potency entry was “inactive”.

Take `Nc1ncnc2c1nc(Br)n2C1OC2COP(=O)(O)O[C@@H]2C1O` (some centres not stated): the Potency result was “inactive”.

Regarding `Cc1nc(N=Nc2ccc(S(=O)(=O)O)cc2S(=O)(=O)O)c(COP(=O)(O)O)c(C=O)c1O`, the Potency result is “inactive”.

Take `Nc1nc2c(cnn2CCc2ccccc2)c2nc(-c3ccco3)nn12`: the Potency result is “inactive”.

In the case of `CC(N)(Cc1ccc(O)c(O)c1)C(=O)O` (configuration not stated), the Potency result was “inactive”.

For the compound `CC(C)[C@H](NC(=O)OCc1ccccc1)C(=O)N[C@H](C=O)Cc1ccccc1` (Cbz-Val-Phe-aldehyde), the Potency entry was “inactive”.

On to `COc1cccc(OC)c1OCCNCC1CSc2ccccc2O1` (configuration not stated), for which the Potency entry is “inactive”.

With `N=S(=O)(O)Cc1noc2ccccc12`, the Potency entry is “inactive”.

For `CC(O)C(O)[C@H]1CNc2nc(N)[nH]c(=O)c2N1` (some centres not stated), the Potency result is “inactive”.

For `Oc1cc(O)c2c(c1)O[C@H](c1ccc(O)c(O)c1)[C@@H](O)C2`, the Potency entry is “inactive”.

As for `CCCCCCN(CCCCCC)C(=O)Cc1c(-c2ccc(F)cc2)[nH]c2ccccc12`, the Potency entry was “inactive”.

In the case of `Cn1cc(C(F)(F)F)nc1-c1ccc(OCC(O)CNCCOc2ccc(O)c(C(N)=O)c2)cc1` (configuration not stated), the Potency result is “inactive”.

As to `CCCC(=O)NCCc1c2n(c3ccc(OC)cc13)CCCc1ccccc1-2`, the Potency result was “inactive”.

Turning to `CC(=O)NCCc1c[nH]c2ccc(O)cc12`, the Potency entry was “inactive”.

Consider `NCCS(=O)O`, for which the Potency entry was “inactive”.

In the case of `N[C@H](C(=O)O)c1cc(O)cc(O)c1`, the Potency entry was “inactive”.

As for `NC(C(=O)N[C@@H]1C(=O)N2C(C(=O)O)=C(Cl)CS[C@H]12)c1ccccc1` (some centres not stated), the Potency result is “inactive”.

In the next experiment the target is Calcium and integrin-binding protein 1 (Homo sapiens) (UniProt Q99828). As to the kind of experiment: Validation qHTS for Identification of Calcium Integrin Binding protein 1 (CIB1) Competitor (AID 1508618). Conditions: CIB1-GST / FITC-alphaIIb peptide fluorescence polarization; series mostly up to 114 µM. The essentials: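 Fluorescence polarization with 1 uM CIB1-GST and 100 nM FITC-alphaIIb peptide in HEPES pH 7.4, NaCl, 5 mM CaCl2, Tween20. Compounds at up to 114 uM final, preincubated with protein 15 min; read after 15 min more at RT.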
Chain of Calcium and integrin-binding protein 1 (Homo sapiens) (Q99828 whole entry, looked up): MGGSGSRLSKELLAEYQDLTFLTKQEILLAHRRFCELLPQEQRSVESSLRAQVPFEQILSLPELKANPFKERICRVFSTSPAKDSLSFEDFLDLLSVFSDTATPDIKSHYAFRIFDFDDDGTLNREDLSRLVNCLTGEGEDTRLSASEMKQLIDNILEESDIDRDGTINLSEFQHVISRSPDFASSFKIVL
Regarding `NC1CONC1=O` (configuration not stated), the Potency result is “inactive”.

For the compound `CC(=O)[C@H]1CCC2C3CC=C4C[C@@H](OS(=O)(=O)O)CC[C@]4(C)C3CC[C@@]21C` (some centres not stated), the Potency entry was “inactive”.

For the compound `CC1=C(/C=C/C(C)=C/C=C/C(C)=C\C(=O)O)C(C)(C)CCC1`, the Potency result was “inactive”.

As to `COC(=O)[C@H](NC(=O)c1cc(-c2ccccc2)nc2ccccc12)c1ccccc1`, the Potency result is “inactive”.

As for `COc1ccc2c(c1)c(CC(=O)O)c(C)n2C(=O)c1ccccc1`, the Potency result is “inactive”.

As for `Cc1nc2c(OCc3ccccc3)cccn2c1CC#N`, the Potency result was “inactive”.

For `O=C(O)CCC(=O)N1CCCC1C(=O)O` (configuration not stated), the Potency entry is “inactive”.

`O=C(O)Cc1ccc(O)c(O)c1`: the Potency result was “inactive”.

Take `CCCCOc1cc(CC2CNC(=O)N2)ccc1OC` (configuration not stated): the Potency result was “inactive”.

Turning to `OCC1NCC(O)C(O)C1O` (configuration not stated), the Potency result is “inactive”.

With `CC(C)(C)c1ccc(/C=C/C(=O)Nc2ccc3c(c2)OCCO3)cc1`, the Potency result is “inactive”.

For the compound `CCCCCC(O)CCCC(=O)O` (configuration not stated), the Potency entry is “inactive”.

For the compound `Cn1cc(C(=O)OCC2CCN(CCNS(C)(=O)=O)CC2)c2ccccc21`, the Potency result was “inactive”.

With `CCCCCCC(=O)OC1CC(C)(C)NC(C)(C)C1`, the Potency result was “inactive”.

As for `COc1ccc(C(=O)NCc2cccnc2)cc1C(=O)NCc1cccnc1`, the Potency result was “inactive”.

Regarding `C=CCN1CCc2c(cc(O)c(O)c2Cl)C(c2ccccc2)C1` (configuration not stated), the Potency entry is “inactive”.

With `NCC(O)(CS(=O)(=O)O)c1ccc(Cl)cc1` (configuration not stated), the Potency entry is “inactive”.

Turning to `NC(N)=NC(N)=Nc1ccccc1`, the Potency result is “inactive”.

Turning to `COc1cc(CC(=O)O)ccc1O`, the Potency result is “inactive”.

For the compound `O=C(O)c1ccccc1Nc1ccccc1`, the Potency result was “inactive”.

Consider `Nc1ncnc2c1nc(Br)n2C1OC2COP(=O)(O)O[C@@H]2C1O` (some centres not stated), for which the Potency result was “inactive”.

With `Cc1nc(N=Nc2ccc(S(=O)(=O)O)cc2S(=O)(=O)O)c(COP(=O)(O)O)c(C=O)c1O`, the Potency result was “inactive”.

`Nc1nc2c(cnn2CCc2ccccc2)c2nc(-c3ccco3)nn12`: the Potency entry is “inactive”.

Take `CC(N)(Cc1ccc(O)c(O)c1)C(=O)O` (configuration not stated): the Potency result is “inactive”.

As to `CC(C)[C@H](NC(=O)OCc1ccccc1)C(=O)N[C@H](C=O)Cc1ccccc1` (Cbz-Val-Phe-aldehyde), the Potency entry was “inactive”.

For the compound `COc1cccc(OC)c1OCCNCC1CSc2ccccc2O1` (configuration not stated), the Potency entry was “inactive”.

As to `N=S(=O)(O)Cc1noc2ccccc12`, the Potency result is “inactive”.

With `CC(O)C(O)[C@H]1CNc2nc(N)[nH]c(=O)c2N1` (some centres not stated), the Potency result was “inactive”.

As to `Oc1cc(O)c2c(c1)O[C@H](c1ccc(O)c(O)c1)[C@@H](O)C2`, the Potency result is “inactive”.

In the case of `CCCCCCN(CCCCCC)C(=O)Cc1c(-c2ccc(F)cc2)[nH]c2ccccc12`, the Potency entry is “inactive”.

`Cn1cc(C(F)(F)F)nc1-c1ccc(OCC(O)CNCCOc2ccc(O)c(C(N)=O)c2)cc1` (configuration not stated): the Potency result was “inactive”.

Take `CCCC(=O)NCCc1c2n(c3ccc(OC)cc13)CCCc1ccccc1-2`: the Potency result was “inactive”.

Take `CC(=O)NCCc1c[nH]c2ccc(O)cc12`: the Potency entry was “inactive”.

For `NCCS(=O)O`, the Potency result was “inactive”.

As for `N[C@H](C(=O)O)c1cc(O)cc(O)c1`, the Potency result is “inactive”.

As to `NC(C(=O)N[C@@H]1C(=O)N2C(C(=O)O)=C(Cl)CS[C@H]12)c1ccccc1` (some centres not stated), the Potency entry was “inactive”.
